A short description of test [1]: Caspase-3/7 induction in HepG2 cells by small molecules, qHTS assay (AID 1346978). Further: nearly all actives have a fitted effect of over 15% in size. Summed up: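 Wild-type HepG2 cells (2,000/well) were settled 5 h at 37 C, 5% CO2, then exposed to compounds in DMSO for 17 h. Caspase-3/7 activity was read by luminescence 30 min after adding Caspase-Glo 3/7 reagent at room temperature.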
Test [2] can be described thus: Caspase-3/7 induction in CHO-K1 cells by small molecules, qHTS cell viability counter screen (AID 1346979). Further: nearly all actives have a fitted effect of over 35% in size. Summed up:
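Wild-type CHO-K1 cells were seeded at 1,500 per well, rested 5hr at 37 C, then exposed to compounds in DMSO. After 16hr, CellTiter-Fluor reagent was added and fluorescence read 1hr later as the viability measure.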

Test [3] can be described thus: Caspase-3/7 induction in CHO-K1 cells by small molecules, qHTS assay (AID 1346980). Further: nearly all actives have a fitted effect of over 15% in size. Summed up: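 Wild-type cells were seeded at 1,500 per well and settled 5 hr at 37 C, 5% CO2, then exposed to DMSO-dissolved compounds for 17 hr. Caspase-Glo 3/7 reagent was added, and luminescence was read after 30min at room temperature.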
The nature of test [4]: Caspase-3/7 induction in HepG2 cells by small molecules, qHTS cell viability counter screen (AID 1346981). Further: series mostly up to about 92 µM; nearly all actives have a fitted effect of over 30% in size. An outline of the steps: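 Steps: seed 2,000 HepG2 cells per well; incubate 5 hr at 37 C; pin-add compounds in DMSO; incubate 16 hr; add CellTiter-Fluor; after 1 hr at 37 C and 5% CO2, read fluorescence.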
Background: In qHTS, concentration-response curves come from the screen itself.

The target of test [5] is Nuclear receptor subfamily 1 group I member 2 (Homo sapiens) (UniProt O75469). In words: Human pregnane X receptor (PXR) small molecule agonists, qHTS assay (AID 1346982). Further: nearly all actives have a fitted effect of over 35% in size. Further: potency means the concentration at half of the fitted maximal effect. An outline of the steps:
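Agonist mode qHTS: PXR-Luc HepG2 cells plated 5 hr before DMSO-dissolved compounds were pinned in, cultured 24 hr at 37 C, 5% CO2; ONE-Glo luminescence readout.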

Test [6] has as its target Cytochrome P450 2C9 (Homo sapiens) (UniProt P11712). The test is described as follows: Cytochrome P450 Family 2 Subfamily C Member 9 (CYP2C9) small molecule antagonists: luciferase reporter qHTS assay (AID 1671198). Further: nearly all actives have a fitted effect of over 50% in size. Further: potency means the concentration at half of the fitted maximal effect. Summed up:
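CYP2C9 activity was measured with a P450-Glo proluciferin substrate. Enzyme–substrate mix was held with compound for 10 min at room temperature, then NADPH regeneration solution was added for 1 h at 37C. Luciferin product was read as luminescence.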

For test [7], the target named is Cytochrome P450 1A2 (Homo sapiens) (UniProt P05177). The test is described as follows: Cytochrome P450 Family 1 Subfamily A Member 2 (CYP1A2) small molecule antagonists: luciferase reporter qHTS assay (AID 1671199). Further: nearly all actives have a fitted effect of over 50% in size. Further: potency means the concentration at half of the fitted maximal effect. Summed up: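 Inhibition of CYP1A2 conversion of proluciferin to luciferin, detected by luminescence. Reaction run 1 h at room temperature with NADPH regeneration after brief compound preincubation.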
(A reporter such as luciferase makes a cellular process visible.)

In test [8] the target is Voltage-gated inwardly rectifying potassium channel KCNH2 (Homo sapiens) (UniProt Q12809). In words: Human Ether-a-go-go-Related Gene (hERG) channel small molecule antagonists: fluorescence cell-based qHTS assay (AID 1671200). Further: nearly all actives have a fitted effect of over 50% in size. Further: potency means the concentration at half of the fitted maximal effect. An outline of the steps:
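U2OS cells expressing the channel were plated at 1000 cells/well, incubated overnight at 37 C, then loaded with FluxOR II thallium-sensitive dye for 1 h at room temperature in the dark, with a further 10 min at room temperature before stimulation.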
For orientation: Block of hERG is tested as a sign of cardiac risk.

Test [9] addresses Cytochrome P450 3A4 (Homo sapiens) (UniProt P08684). In words: Cytochrome P450 Family 3 Subfamily A Member 4 (CYP3A4) small molecule antagonists: luciferase reporter qHTS assay (AID 1671201). Further: nearly all actives have a fitted effect of over 50% in size. Further: potency means the concentration at half of the fitted maximal effect. An outline of the steps:
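P450-Glo CYP3A4 system with proluciferin substrate; compounds preincubated 10 min RT with enzyme-substrate mix, then NADPH regeneration added for 1 h RT. Detection reagent 20 min, luminescence read as relative luminescence units.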

Test [10] deals with Cytochrome P450 2D6 (Homo sapiens) (UniProt P10635). The test is described as follows: Cytochrome P450 Family 2 Subfamily D Member 6 (CYP2D6) small molecule antagonists: luciferase reporter qHTS assay (AID 1671196). Further: nearly all actives have a fitted effect of over 50% in size. Further: potency means the concentration at half of the fitted maximal effect. An outline of the steps: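 P450-Glo format: CYP2D6 converts a proluciferin substrate to luciferin in an NADPH-driven reaction lasting 1 h at room temperature. Light output, proportional to CYP2D6 activity, reflects interference by test chemicals.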

Test [11] deals with Cytochrome P450 2C19 (Homo sapiens) (UniProt P33261). In words: Cytochrome P450 Family 2 Subfamily C Member 19 (CYP2C19) small molecule antagonists: luciferase reporter qHTS assay (AID 1671197). Further: nearly all actives have a fitted effect of over 65% in size. Further: potency means the concentration at half of the fitted maximal effect. Summed up:
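Enzyme-substrate mix with proluciferin substrate (P450-Glo CYP2C19 system) preincubated with compounds 10 min at room temperature; NADPH regeneration solution added, 37C for 1 h; detection reagent stops reaction, luminescence read after 20 min. Ketoconazole positive control.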

For test [12], the target named is Nuclear receptor subfamily 1 group I member 2 (Rattus norvegicus) (UniProt Q9R1A7). In words: Rat pregnane X receptor (rPXR) activation by small molecules, qHTS assay (AID 1346983). Further: nearly all actives have a fitted effect of over 20% in size. Particulars: rPXR luciferase reporter cells, One-Glo luminescence, 24 h; max activation: active compounds read high. Summed up:
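Cell-based rPXR luciferase reporter assay, 2,000 cells per well, rested 5hr at 37 C before compound addition in DMSO, then 24 hr at 37 C. One-Glo reagent was added and luminescence read after 30 min at room temperature.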

Test [13] deals with Nuclear receptor subfamily 1 group I member 2 (Homo sapiens) (UniProt O75469). In words: CYP3A4 induction through human pregnane X receptor (PXR) by small molecules, qHTS assay (AID 1346984). Further: nearly all actives have a fitted effect of over 40% in size. An outline of the steps:
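Steps: seed DPX-2 cells, 5 hr at 37C; pin-transfer compounds; 24 hr at 37C; add Luciferin-IPA (3uM final), 3 hr at 37C; add One-Glo, 30 min RT; read luminescence.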

Test [14] has the same target. The test is described as follows: Human pregnane X receptor (PXR) activation by small molecules, qHTS assay (AID 1346985). Further: nearly all actives have a fitted effect of over 40% in size. Summed up:
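DPX-2 cells (HepG2 co-transfected with a PXR response element and a CYP3A4-promoter luciferase construct) were seeded at 2,000 per well, rested 5 hr at 37C, then exposed to DMSO-dissolved compounds for 24 hr. Activation was read as luciferase luminescence.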

A number with no mark means an inactive call. Results filed as inconclusive are left out. The source made the active and inactive calls. The call rests on the fitted dose curve; in most records, active means well fitted curve in the direction sought with a large enough effect in the repeat runs; inconclusive means weak or mixed curves; inactive means no such curve, though single readings can be large; an effect the other way counts as inactive or inconclusive.
On the % scale 0 is the no-effect control and ±100 the full control effect.

Sequence of Nuclear receptor subfamily 1 group I member 2 (Homo sapiens) (O75469 whole entry, looked up): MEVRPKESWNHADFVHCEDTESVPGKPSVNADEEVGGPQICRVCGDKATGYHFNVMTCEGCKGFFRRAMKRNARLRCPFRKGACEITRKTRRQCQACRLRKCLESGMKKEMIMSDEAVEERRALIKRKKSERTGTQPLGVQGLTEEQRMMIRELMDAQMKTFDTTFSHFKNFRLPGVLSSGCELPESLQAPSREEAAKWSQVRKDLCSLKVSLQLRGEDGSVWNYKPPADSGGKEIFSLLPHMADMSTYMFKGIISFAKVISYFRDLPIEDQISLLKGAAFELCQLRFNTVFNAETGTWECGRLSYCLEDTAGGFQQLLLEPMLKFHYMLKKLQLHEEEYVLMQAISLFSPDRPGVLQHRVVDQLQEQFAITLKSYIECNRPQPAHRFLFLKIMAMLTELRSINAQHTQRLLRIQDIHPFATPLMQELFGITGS
Sequence of Cytochrome P450 3A4 (Homo sapiens) (P08684 whole entry, looked up): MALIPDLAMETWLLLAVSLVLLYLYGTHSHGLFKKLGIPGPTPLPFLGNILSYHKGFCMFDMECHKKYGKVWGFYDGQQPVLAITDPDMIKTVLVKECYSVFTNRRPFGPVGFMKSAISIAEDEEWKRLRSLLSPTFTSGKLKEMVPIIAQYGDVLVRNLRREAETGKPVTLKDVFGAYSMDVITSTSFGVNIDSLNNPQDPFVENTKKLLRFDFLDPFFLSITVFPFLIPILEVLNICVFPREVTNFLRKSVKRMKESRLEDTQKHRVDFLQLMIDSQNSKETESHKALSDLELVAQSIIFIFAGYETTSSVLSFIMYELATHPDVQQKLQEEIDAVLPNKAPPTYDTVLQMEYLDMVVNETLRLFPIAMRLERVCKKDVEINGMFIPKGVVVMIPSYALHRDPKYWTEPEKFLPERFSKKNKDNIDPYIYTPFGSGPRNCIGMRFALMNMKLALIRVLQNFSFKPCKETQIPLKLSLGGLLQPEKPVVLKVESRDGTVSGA
Sequence of Voltage-gated inwardly rectifying potassium channel KCNH2 (Homo sapiens) (Q12809 whole entry, looked up): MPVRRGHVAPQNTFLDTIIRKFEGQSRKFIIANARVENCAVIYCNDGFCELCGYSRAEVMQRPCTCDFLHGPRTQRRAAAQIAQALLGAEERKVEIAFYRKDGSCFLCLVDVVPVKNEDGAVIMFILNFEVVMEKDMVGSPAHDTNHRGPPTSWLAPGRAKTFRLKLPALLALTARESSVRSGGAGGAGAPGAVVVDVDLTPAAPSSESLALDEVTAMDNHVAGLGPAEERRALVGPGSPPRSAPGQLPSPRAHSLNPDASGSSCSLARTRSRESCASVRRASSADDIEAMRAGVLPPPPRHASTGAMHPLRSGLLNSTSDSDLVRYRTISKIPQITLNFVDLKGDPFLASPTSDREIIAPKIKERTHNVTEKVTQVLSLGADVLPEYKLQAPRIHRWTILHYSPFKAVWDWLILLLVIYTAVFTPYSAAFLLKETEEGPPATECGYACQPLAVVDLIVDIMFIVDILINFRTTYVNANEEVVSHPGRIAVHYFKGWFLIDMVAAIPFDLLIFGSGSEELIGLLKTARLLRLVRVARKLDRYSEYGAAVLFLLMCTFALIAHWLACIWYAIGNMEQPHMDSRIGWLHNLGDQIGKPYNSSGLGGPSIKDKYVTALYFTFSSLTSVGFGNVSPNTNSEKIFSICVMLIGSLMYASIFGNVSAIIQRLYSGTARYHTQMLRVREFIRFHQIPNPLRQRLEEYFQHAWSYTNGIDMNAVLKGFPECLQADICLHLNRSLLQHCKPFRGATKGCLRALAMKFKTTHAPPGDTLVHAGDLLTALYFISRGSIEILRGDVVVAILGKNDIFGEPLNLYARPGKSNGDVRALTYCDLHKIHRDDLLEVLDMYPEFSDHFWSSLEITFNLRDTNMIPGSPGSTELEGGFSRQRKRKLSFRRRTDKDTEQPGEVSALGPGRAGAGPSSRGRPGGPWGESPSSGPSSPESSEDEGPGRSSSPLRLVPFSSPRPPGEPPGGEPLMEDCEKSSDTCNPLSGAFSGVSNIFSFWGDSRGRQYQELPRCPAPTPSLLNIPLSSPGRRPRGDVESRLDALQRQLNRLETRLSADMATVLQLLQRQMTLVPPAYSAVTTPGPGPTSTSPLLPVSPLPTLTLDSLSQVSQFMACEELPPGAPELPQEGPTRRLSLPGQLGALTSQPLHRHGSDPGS
Sequence of Cytochrome P450 1A2 (Homo sapiens) (P05177 whole entry, looked up): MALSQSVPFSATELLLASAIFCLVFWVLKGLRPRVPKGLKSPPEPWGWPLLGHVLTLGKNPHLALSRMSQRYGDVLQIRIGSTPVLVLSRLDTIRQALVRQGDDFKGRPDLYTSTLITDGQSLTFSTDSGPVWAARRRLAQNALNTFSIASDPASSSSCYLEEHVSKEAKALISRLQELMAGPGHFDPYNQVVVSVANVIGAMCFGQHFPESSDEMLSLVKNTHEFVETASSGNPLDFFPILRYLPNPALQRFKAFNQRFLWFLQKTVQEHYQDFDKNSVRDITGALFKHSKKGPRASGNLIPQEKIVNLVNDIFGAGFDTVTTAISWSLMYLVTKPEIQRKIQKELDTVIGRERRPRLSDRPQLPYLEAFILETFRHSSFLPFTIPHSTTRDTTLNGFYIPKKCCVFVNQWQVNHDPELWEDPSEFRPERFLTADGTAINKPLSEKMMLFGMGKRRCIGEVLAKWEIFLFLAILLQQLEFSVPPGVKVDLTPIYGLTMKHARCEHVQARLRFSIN
Sequence of Nuclear receptor subfamily 1 group I member 2 (Rattus norvegicus) (Q9R1A7 whole entry, looked up): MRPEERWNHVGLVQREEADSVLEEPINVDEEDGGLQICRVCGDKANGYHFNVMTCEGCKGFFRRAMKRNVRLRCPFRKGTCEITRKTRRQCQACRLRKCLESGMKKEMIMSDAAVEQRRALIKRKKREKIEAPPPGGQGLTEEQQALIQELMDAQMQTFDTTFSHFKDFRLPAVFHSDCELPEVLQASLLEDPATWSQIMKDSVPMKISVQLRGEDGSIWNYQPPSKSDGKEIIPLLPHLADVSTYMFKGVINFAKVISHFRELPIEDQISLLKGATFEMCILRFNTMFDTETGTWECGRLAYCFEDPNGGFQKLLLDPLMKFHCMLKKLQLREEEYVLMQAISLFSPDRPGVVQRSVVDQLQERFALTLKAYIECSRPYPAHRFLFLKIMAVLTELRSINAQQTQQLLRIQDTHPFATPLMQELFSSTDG
Sequence of Cytochrome P450 2C9 (Homo sapiens) (P11712 whole entry, looked up): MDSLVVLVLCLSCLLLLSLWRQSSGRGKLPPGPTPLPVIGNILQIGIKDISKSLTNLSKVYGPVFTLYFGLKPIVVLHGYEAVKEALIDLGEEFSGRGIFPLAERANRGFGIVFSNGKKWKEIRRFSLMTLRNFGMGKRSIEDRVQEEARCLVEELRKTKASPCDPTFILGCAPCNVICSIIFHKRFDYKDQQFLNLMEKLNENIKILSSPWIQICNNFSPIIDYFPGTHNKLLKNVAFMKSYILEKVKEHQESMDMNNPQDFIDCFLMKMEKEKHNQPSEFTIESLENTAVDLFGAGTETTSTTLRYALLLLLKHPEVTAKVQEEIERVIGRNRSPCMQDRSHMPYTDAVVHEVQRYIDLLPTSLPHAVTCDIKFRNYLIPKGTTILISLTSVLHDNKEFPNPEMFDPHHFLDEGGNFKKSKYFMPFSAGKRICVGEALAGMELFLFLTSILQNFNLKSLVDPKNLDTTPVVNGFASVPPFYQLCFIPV
Sequence of Cytochrome P450 2C19 (Homo sapiens) (P33261 whole entry, looked up): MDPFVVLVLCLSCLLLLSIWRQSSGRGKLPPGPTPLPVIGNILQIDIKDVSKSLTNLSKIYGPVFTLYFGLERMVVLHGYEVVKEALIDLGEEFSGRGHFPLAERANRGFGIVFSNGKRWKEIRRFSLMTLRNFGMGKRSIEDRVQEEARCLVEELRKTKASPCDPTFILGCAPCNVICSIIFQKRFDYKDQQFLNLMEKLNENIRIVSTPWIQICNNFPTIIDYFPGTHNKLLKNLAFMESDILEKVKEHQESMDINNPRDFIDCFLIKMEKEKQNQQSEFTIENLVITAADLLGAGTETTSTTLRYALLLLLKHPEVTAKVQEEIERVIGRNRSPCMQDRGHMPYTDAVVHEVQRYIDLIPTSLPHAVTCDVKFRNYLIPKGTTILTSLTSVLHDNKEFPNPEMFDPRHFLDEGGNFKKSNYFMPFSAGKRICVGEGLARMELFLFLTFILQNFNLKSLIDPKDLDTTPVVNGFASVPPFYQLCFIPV
Sequence of Cytochrome P450 2D6 (Homo sapiens) (P10635 whole entry, looked up): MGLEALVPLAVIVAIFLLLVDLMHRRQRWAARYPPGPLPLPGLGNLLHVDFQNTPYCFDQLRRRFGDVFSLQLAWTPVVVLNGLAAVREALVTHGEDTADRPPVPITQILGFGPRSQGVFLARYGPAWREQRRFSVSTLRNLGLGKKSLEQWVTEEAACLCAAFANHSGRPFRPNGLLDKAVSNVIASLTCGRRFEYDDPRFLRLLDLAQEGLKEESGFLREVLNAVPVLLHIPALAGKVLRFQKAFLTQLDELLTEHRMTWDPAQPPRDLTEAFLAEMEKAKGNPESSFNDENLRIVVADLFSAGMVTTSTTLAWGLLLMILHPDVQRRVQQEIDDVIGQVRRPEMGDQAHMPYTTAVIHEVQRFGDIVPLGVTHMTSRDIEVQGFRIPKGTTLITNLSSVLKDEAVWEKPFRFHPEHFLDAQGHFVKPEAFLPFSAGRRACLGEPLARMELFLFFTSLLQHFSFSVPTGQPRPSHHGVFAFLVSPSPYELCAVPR

Regarding `CC(C)(C#N)Nc1nc(Cl)nc(NC2CC2)n1`, the outcome in [1] and in test [3] was inactive. For the same compound, the Potency entry in test [2], in test [4], in test [6] and in test [8] was “inactive” in each case. Also, the Potency in [5] was 27.3 µM (active); in test [7] it was 39.9 µM (active); in [9] it was 20 µM (active).

With `C=COC(=O)C(C)(CC)CCC(C)C` (stereo not given), the outcome in [1] and in [3] was inactive. Besides, the Potency result in [2], in [4], in test [5], in test [6], in test [7] and in test [8] was “inactive” each time.

As to `Cc1nc(C2CCCCC2)c(-c2ccc(S(N)(=O)=O)c(F)c2)o1`, the compound was called inactive in test [1] and in test [3]. Further, the Potency result in test [2], in test [4], in test [7] and in test [8] was “inactive” in each case. Further, the results for the Potency in test [10], in test [11] and in test [6] were 13.8 µM (active), 38.9 µM (active) and 3.47 µM (active), respectively.

Turning to `CCOC(=O)COc1cc(-n2ncc(C(F)(F)F)c(C)c2=O)c(F)cc1Cl`, the result in [1] and in test [3] was inactive. Also, the Potency result in test [2] and in test [4] was “inactive” throughout. Moreover, the Potency in test [10] was 63.3 µM (active); in test [11], 35.6 µM (active); in [6], 31.7 µM (active); in [7], 35.6 µM (active); in test [8], 43.6 µM (active).

With `CCN[C@H]1C[C@H](C)S(=O)(=O)c2sc(S(N)(=O)=O)cc21`, the compound was classed as inactive in test [1] and in [3]. Moreover, the Potency result in test [2], in [4], in test [13], in [14], in [10] and in test [6] was “inactive” in each case. In addition, the Potency entry in test [7] and in test [9] was “inactive” in each case. For the same compound, the max activation in test [12] was 0.198%.

`CC(C)(C)OC(=O)c1cccc(N)c1`: the compound was called inactive in test [1] and in [3]. In addition, the Potency result in test [2], in test [4] and in test [8] was “inactive” in each case. The Potency in [5] was 28 µM (active); in test [11] it was 25.9 µM (active); in [6], 32.6 µM (active); in test [7], 7.29 µM (active); in test [9] it was 16.3 µM (active).

Turning to `O=C(O)CCCC[P+](c1ccccc1)(c1ccccc1)c1ccccc1`, the compound was classed as inactive in [1] and in [3]. Further, the Potency entry in test [2], in [4], in test [5], in test [11], in [6] and in [7] was “inactive” in each case. The Potency result in test [8] and in [9] was “inactive” each time.

As to `CC(=O)N[C@H]1[C@H]([C@H](O)[C@H](O)CO)OC(C(=O)O)=C[C@@H]1N=C(N)N`, the result in [1] and in test [3] was inactive. For the same compound, the Potency result in test [2], in test [4], in test [14], in [10], in test [11] and in [6] was “inactive” in each case. In addition, the Potency entry in test [7], in test [8] and in test [9] was “inactive” each time. In addition, the max activation in [12] is -1.75%.

On to `NC(N)=NCCN1CCCCCCC1`, for which, in test [1], the caspase activation is -1.67% [at 0.349 µM]. In addition, the activity change, negative = cytotoxicity in [2] was -1.24% [at 0.349 µM]; in test [4] it was -1.53% [at 0.349 µM]. Further, the caspase-3/7 activation in [3] was -0.223% [at 0.349 µM]. Further, in [12], the max activation was -2.81%.

Take `Clc1cc(Cl)c(Cl)nc1Cl`: the outcome in test [1] and in test [3] was inactive. Also, the Potency result in test [2], in test [4], in test [5], in test [11], in test [6] and in test [8] was “inactive” throughout. In [9], the Potency result is “inactive”.

In the case of `CN(C)C(=O)Oc1cccc([N+](C)(C)C)c1`, the compound was classed as inactive in test [1] and in test [3]. The Potency entry in test [2], in test [4], in test [13], in test [14], in test [10] and in test [11] was “inactive” in each case. Further, the Potency result in test [6], in test [7], in test [8] and in test [9] was “inactive” throughout. The max activation in test [12] is -2.37%.

The values are drawn from PubChem BioAssay (Tox21).
